Measured values: PubChem BioAssay (NCATS)
Values without a mark were called inactive. The call rests on the fitted dose curve; in most records, active means well fitted curve in the direction sought with a large enough effect; inactive means no such curve, though single readings can be large or run the other way.

Target: Alpha-galactosidase (Coffea arabica) (UniProt Q42656)
Assay: Counterscreen for Glucocerebrosidase Inhibitors: qHTS Assay for Coffee Bean alpha-Galactosidase at pH 5.9 (AID 998);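 further: plate controls were uninhibited enzyme for no effect and no-enzyme basal signal for full effect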
Conditions: coffee bean alpha-galactosidase enzyme assay; series mostly up to 76.9 µM; activity, negative = inhibition: at the top concentration
Outline: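 Green coffee bean enzyme (2 nM) with 4-methylumbelliferyl alpha-D-galactopyranoside (80 uM) in 50 mM citric acid, 0.005% Tween-20, pH 5.9, 20 min at room temperature; compounds 0.7 nM–77 uM. Stopped at pH 10, fluorescence Ex365/Em440; Hill-fit AC50.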

Chain of Alpha-galactosidase (Coffea arabica) (Q42656 whole entry, looked up): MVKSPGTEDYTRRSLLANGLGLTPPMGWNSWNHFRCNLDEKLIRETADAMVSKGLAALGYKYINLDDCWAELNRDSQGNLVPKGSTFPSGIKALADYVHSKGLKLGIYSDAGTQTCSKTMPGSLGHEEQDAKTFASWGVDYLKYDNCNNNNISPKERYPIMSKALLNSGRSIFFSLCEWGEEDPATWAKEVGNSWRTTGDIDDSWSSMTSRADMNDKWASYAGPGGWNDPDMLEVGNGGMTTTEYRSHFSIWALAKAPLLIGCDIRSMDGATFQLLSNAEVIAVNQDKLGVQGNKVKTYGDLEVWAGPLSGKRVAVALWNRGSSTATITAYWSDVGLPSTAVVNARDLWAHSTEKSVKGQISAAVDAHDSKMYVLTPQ

SMILES | activity, negative = inhibition
N[C@@H](Cc1c[nH]c2ccc(O)cc12)C(=O)O | -0.453%
O=C(O)c1cccnc1Nc1cccc(C(F)(F)F)c1 | -0.304%
CC(C)(C)c1ccc(C(O)CCCN2CCC(C(O)(c3ccccc3)c3ccccc3)CC2)cc1 (stereo unspecified) | -7.68%
Cc1[nH]c(=O)c(C#N)cc1-c1ccc2nccn2c1 | -0.85%
NC(=O)CC[C@@H](N)C(=O)O | 2.54%
COc1nc(C)nc(Cl)c1NC1=NCCN1 | 1.72%
Cn1cnc2c1c(=O)[nH]c(=O)n2C | 0.336%
CN(C)CCCN1c2ccccc2Sc2ccccc21 | -0.54%
CCCC(C(=O)OCCN(CC)CC)(c1ccccc1)c1ccccc1 | -6.57%
CCOC(=O)C(C)(C)Oc1ccc(Cl)cc1 | 1.12%
COc1ccccc1N1CCN(CCCNc2cc(=O)n(C)c(=O)n2C)CC1 | 1.57%
Nc1ccn([C@H]2CC[C@@H](CO)O2)c(=O)n1 | 3.02%
CCCCC1C(=O)N(c2ccccc2)N(c2ccccc2)C1=O | -3.3%
c1cnc(N2CCN(Cc3ccc4c(c3)OCO4)CC2)nc1 | -2.81%
C[C@]12C=CC(=O)C=C1CC[C@H]1[C@@H]3C[C@@H](O)[C@](O)(C(=O)CO)[C@@]3(C)C[C@H](O)[C@@]12F | 0.346%
NC(N)=NCCC[C@H](N)C(=O)O | -1.37%
Cc1ccc(=O)n(-c2ccccc2)c1 | 0.131%
O=C(O)CCc1nc(-c2ccccc2)c(-c2ccccc2)o1 | 2.01%
Cc1cc(C(C)(C)C)c(O)c(C)c1CC1=NCCN1 | 0.333%
COc1ccc2c(c1)c(CC(=O)O)c(C)n2C(=O)c1ccc(Cl)cc1 | -0.298%
C#CCN(C)Cc1ccccc1 | -0.36%
